# A number with no mark means an inactive call.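 How the source made its calls: active = MAPPIT score above the 99th percentile of random reference set scores in the same batch; inactive = at or below it.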
# B1: Mlf (protein)
# chain: MSLFGALMGDFDDDLGLMNNHMNHTMNAMNMQMRSMNRLMNSFMPDPFMQVSPFDQGFQQNALMERPQMPAMPAMGLFGMPMMPNFNRLLNADIGGNSGASFCQSTVMTMSSGPDGRPQIYQASTSTKTGPGGVRETRRTVQDSRTGVKKMAIGHHIGERAHIIEKEQDMRSGQLEERQEFINLEEGEAEQFDREFTSRASRGAVQSRHHAGGMQAIMPARPAAHTSTLTIEPVEDDDDDDDDCVIQEQQPVRSSAGRHYSSAPTAPQNSGNIATAAAPTPTSSPTTYDTSNGNNNNYVSSRRSYLRNGHGHSLATPRRPLRTPPSSPLATVSTSPSIHPHPYAANPRRQQRAVKHFHTEDEAASSYKAVKRGKKK
# B2: eIF3i (protein)
# chain: MRPLMLQGHERSITQIKYNREGDLLFSCSKDQKPNVWYSLNGERLGTYDGHQGAVWCLDVDWESRKLITGAGDMTAKIWDVEYGTVIASIPTKSSVRTSNFSFSGNQAAYSTDKAMGQSCELFLIDVRNADSSLSEQEPTLRIPMTESKITSMLWGPLDETIITGHDNGNIAIWDIRKGQKVVDSGTDHSAGINDMQLSKDGTMFVTASKDTTAKLFDSESLMCLKTYKTERPVNSAAISPIMDHVVLGGGQDAMEVTTTSTKAGKFDSRFFHLIYEEEFARLKGHFGPINSLAFHPDGKSYASGGEDGFVRVQTFDSTYFENIFE
# B3: Snapin (protein)
# chain: MDSDSTVTSLEENTENFCTNPTRDILAEGITNLFKPTIERLDERVASTIQLQAELRGQLDALAAQLRDIEKAQSQIPEFADKVKELLNVKHKVTVISNVLVTSQERLTGLHKLIEKEQRRRQALLDSALSTNIS
# B4: Os-C (protein)
# chain: MGFHMGRQLLLSGFLLVMLQMVTQTQARPQDVITVAGEETEVVIKREGDDDGDDDDSSSEETVEDSEESRRRRREVNTDNTPSARAVIPGEQVVPILLEAILPSVDAAGDRFARSVQFLKNLTPGSELFAVEKNE
# B5: Obp84a (protein)
# chain: MYSALVRACAVIAFLILSPNCARALQDHAKDNGDIFIINYDSFDGDVDDISTTTSAPREADYVDFDEVNRNCNASFITSMTNVLQFNNTGDLPDDKDKVTSMCYFHCFFEKSGLMTDYKLNTDLVRKYVWPATGDSVEACEAEGKDETNACMRGYAIVKCVFTRALTDARNKPTV
# B6: Rel (protein)
# chain: MNMNQYYDLDNGKNVMFMNDASSTSGYSSSTSPNSTNRSFSPAHSPKTMELQTDFANLNLPGGNSPHQPPMANSPYQNQLLNNGGICQLGATNLINSTGVSFGVANVTSFGNMYMDHQYFVPAPATVPPSQNFGYHQNGLASDGDIKHVPQLRIVEQPVEKFRFRYKSEMHGTHGSLNGANSKRTPKTFPEVTLCNYDGPAVIRCSLFQTNLDSPHSHQLVVRKDDRDVCDPHDLHVSKERGYVAQFINMGIIHTAKKYIFEELCKKKQDRLVFQMNRRELSHKQLQELHQETEREAKDMNLNQVRLCFEAFKIEDNGAWVPLAPPVYSNAINNRKSAQTGELRIVRLSKPTGGVMGNDELILLVEKVSKKNIKVRFFEEDEDGETVWEAYAKFRESDVHHQYAIVCQTPPYKDKDVDREVNVYIELIRPSDDERSFPALPFRYKPRSVIVSRKRRRTGSSANSSSSGTESSNNSLDLPKTLGLAQPPNGLPNLSQHDQTISEEFGREKHLNEFIASEDFRKLIEHNSSDLEKICQLDMGELQHDGHNRAEVPSHRNRTIKCLDDLFEIYKQDRISPIKISHHKVEKWFIEHALNNYNRDTLLHEVISHKKDKLKLAIQTIQVMNYFNLKDVVNSTLNADGDSALHVACQQDRAHYIRPLLGMGCNPNLKNNAGNTPLHVAVKEEHLSCVESFLNGVPTVQLDLSLTNDDGLTPLHMAIRQNKYDVAKKLISYDRTSISVANTMDGNNALHMAVLEQSVELLVLILDAQNENLTDILQAQNAAGHTPLELAERKANDRVVQLLKNVYPEKGELAMTWIPCKVKEEIDSSSDESSDAGQLEIKSEEMDIETKDEDSVELDLSSGPRRQKDESSRDTEMDNNKLQLLLKNKFIYDRLCSLLNQPLGHGSDPQDRKWMQLARQTHLKQFAFIWLGAEDLLDHVKRKGASVEFSTFARALQAVDPQAYALLVNPT
# B7: lok (protein)
# chain: MARDTQGTQGTQSQASNIWTQVESQPMEKIVWGRLYGKNIKIKSLGTSSKYRIIYTHSSFSVDLNNDEFTAGRGEANDLILTLNDLPEKILTRISKVHFIIKRANCELTNPVYIQDLSRNGTFVNNEKIGTNRMRILKNDDVISLSHPTYKAFVFKDLSPNESIGLPEEINKTYYVNRKLGSGAYGLVRLVYDTRTCQQFAMKIVKKNMLSGARPSTNFSDPDRVLNEAKIMKNLSHPCVVRMHDIVDKPDSVYMVLEFMRGGDLLNRIISNKLLSEDISKLYFYQMCHAVKYLHDRGITHRDLKPDNVLLETNDEETLLKVSDFGLSKFVQKDSVMRTLCGTPLYVAPEVLITGGREAYTKKVDIWSLGVVLFTCLSGTLPFSDEYGTPAAQQIKKGRFAYGHPSWKSVSQRAKLLINQMLIVDPERRPSIDDVLQSSWLRDAPMLQKAKRLMKLDGMEIEEENFLEPPTKRSRR
# B8: MED19 (protein)
# chain: MMSNYGNMMDSPKSSPHGGGRSPVVARQDSSGTLKTTISLGKTPTIIHTGPFYSMKEPPAKAELTGDKDLMTEYGLHHTLTKFKEKKFKESLASFLQNIPGINDLITHPVENSTLRSVIEKPPIGGKELLPLTPVQLAGFRLHPGPLPEQYRTTYVTPARKHKNKHKKQKHKDGVTTGQESTLLDSAGLETYEKKHKKQKRHEDDKERKKRKKEKKRKKKNQSPEPGVGLLPGGASLGGAAGVMGATSLGSLGGGPGGPGLSSLSASMGPGVVGNMNSFSSSMQMQQQQQMPMQQQQMSSGGLLGSVLGTSGGPGGGGGGGGGGGGGVGGSLLMSQF
# B9: Eno (protein)
# chain: MSWTASVFLRTSTTSMKFLRLRWPLPRIPQNKSANVAPRFRSKSAVSQLSSGFKFVQIRKSTCDSNEMTIKAIKARQIYDSRGNPTVEVDLTTELGLFRAAVPSGASTGVHEALELRDNDKANYHGKSVLKAVGHVNDTLGPELIKANLDVVDQASIDNFMIKLDGTENKSKFGANAILGVSLAVAKAGAAKKGVPLYKHIADLAGNKEIILPVPAFNVINGGSHAGNKLAMQEFMILPTGATSFTEAMKMGSEVYHHLKNVIKAKFGLDATAVGDEGGFAPNIQSNKEALNLISDAIAKAGYTGKIEIGMDVAASEFYKDGQYDLDFKNEKSDKSQWLPADKLANLYQEFIKDFPIVSIEDPFDQDHWEAWSNLTGCTDIQIVGDDLTVTNPKRIATAVEKKACNCLLLKVNQIGTVTESIAAHLLAKKNGWGTMVSHRSGETEDSFIGDLVVGLSTGQIKTGAPCRSERLAKYNQILRIEEEIGAGVKFAGKSFRKPQ
# B10: Mob4 (protein)
# chain: MKMADGSTILRRNRPGTKSKDFCRWPDEPLEEMDSTLAVQQYIQQLIKRDPSNVELILTMPEAQDEGVWKYEHLRQFCMELNGLAVRLQKECSPSTCTQMTATDQWIFLCAAHKTPKECPAIDYTRHTLDGAACLLNSNKYFPSRVSIKESSVTKLGSVCRRVYRIFSHAYFHHRRIFDEFEAETYLCHRFTHFVTKYNLMSKENLIVPINVGENAAPGESEA
# B11: BomBc1 (protein)
# chain: MKCLILSFAIFVVLASQATAGNVIIGGVCQDCSPPVAENVVVGGQSYRTGRPGQGTVYINSPGAYLGALDGPIRRTGAGGGGGGGAQYPDGYSGRLPGGTYLHNKDCVGCSISGGGD
# B12: Mtap (protein)
# chain: MITIKCKDTNLDPLPVKIGIIGGSGLDDPDILEQRQERVVETPYGEPSDALIEGEINGVQCVLLARHGRKHDIMPSNVNYRANIWALRDVGCTHLIVSTACGSLREEIKPGNLVVPHDFIDRTTKRLQTFYDGKAQSPRGVCHLPMFPAFSERTRNILLQAAKELEIPAHDKATIVTIEGPRFSSRSESHMFRQWGGDLINMTTCPEVVLAKEAGLLYGSVAIATDYDCWRMGCEGVNVQDVLRTFAENVIKVKKILVNAVGRIAKEDWSEDILNAKQCVCNNTMSGAM
# B13: Clamp (protein)
# chain: MEDLTKNIIFTNAINGQPATIQYQTADGTILKQPKIEGQKTEQQPTFYYTTNGNGGTVNLAQLATTDDNKTCYIAQPVGGYNYALVNGMPLNQGAALGIATVDAQGRIQIVNQNKPIAANTISNISFKCDVCSDMFPHLALLNAHKRMHTDGEQQQQQQHNAQAGGDSIAVVSAQGLVQAQNIIGNGQMGQIQIVSSDTLEPVQQSVMQQQQHESKASKCINCGSSMLQQSKRKGPKQVRCESCMQAEQTAQQQQQLFVAQDGQMAHPVQIISTTPQAQAQLQQIVAAQTGGTTPKREASSGSGHHPVKKRNSQQMTKCQKCNGSGVVLVGQHSHASHSGVGGSVKQSVTVKTENPSKPFSCNICGGLFSRYSSLWSHKKLHSGEKNYKCSICGLAFAKAVYLKNHARIHTGEKPYKCQTCGMQFSQSPHLKNHERTHSGERPYVCGVCDKGFARHATLWNHRRIHTGEKPYKCEICGSAFSQAAHLKNHAKVHSGEKPYKCEICSAAFADRFALKRHRGIHQKYGQTAPRQTSSDGMIVHKQEIPDMEDEAQQEVIIGGL
# B14: bsk (protein)
# chain: MTTAQHQHYTVEVGDTNFTIHSRYINLRPIGSGAQGIVCAAYDTITQQNVAIKKLSRPFQNVTHAKRAYREFKLMKLVNHKNIIGLLNAFTPQRNLEEFQDVYLVMELMDANLCQVIQMDLDHDRMSYLLYQMLCGIKHLHSAGIIHRDLKPSNIVVKADCTLKILDFGLARTAGTTFMMTPYVVTRYYRAPEVILGMGYTENVDIWSVGCIMGEMIRGGVLFPGTDHIDQWNKIIEQLGTPSPSFMQRLQPTVRNYVENRPRYTGYSFDRLFPDGLFPNDNNQNSRRKASDARNLLSKMLVIDPEQRISVDEALKHEYINVWYDAEEVDAPAPEPYDHSVDEREHTVEQWKELIYEEVMDYEAHNTNNRTR
# Columns and labels:
# Experiment in all cases: MAPPIT interaction score (arbitrary units); higher = stronger binary interaction signal, active = hit call of the paper
# [1] = target: DnaJ-1; conditions: MAPPIT configuration: N-N; pair source set: Lit-BM-16
# [2] = target: Dfd; conditions: MAPPIT configuration: N-N; pair source set: Finley_Y2H
# [3] = target: Dysb; conditions: pair source set: Lit-BM-16
# [4] = target: Dpit47; conditions: pair source set: RRS
# [5] = target: Vps51; conditions: MAPPIT configuration: N-N; pair source set: Curagen_high_conf
# [6] = target: Drat; conditions: MAPPIT configuration: N-N; pair source set: RRS
# [7] = target: Dif; conditions: pair source set: Lit-BM-16
# [8] = target: Doa; conditions: MAPPIT configuration: N-N; pair source set: Finley_Y2H
# [9] = target: Doc1; conditions: MAPPIT configuration: N-C; pair source set: screen_3
# [10] = target: Cyp1; conditions: pair source set: Lit-BM-16
# [11] = target: DIP1; conditions: MAPPIT configuration: N-N; pair source set: screen_2
# [12] = target: kermit; conditions: MAPPIT configuration: N-N; pair source set: Curagen_high_conf
# [13] = target: shv; conditions: MAPPIT configuration: N-N; pair source set: Curagen_high_conf
# [14] = target: Dpm3; conditions: MAPPIT configuration: N-C; pair source set: screen_3
# [15] = target: Dlc90F; conditions: MAPPIT configuration: N-N; pair source set: Finley_Y2H
# [16] = target: Mtap; conditions: MAPPIT configuration: N-N; pair source set: screen_1
# [17] = target: Deaf1; conditions: MAPPIT configuration: N-N; pair source set: screen_1
# [18] = target: Dhod; conditions: MAPPIT configuration: N-N; pair source set: Curagen_high_conf
# [19] = target: cindr; conditions: MAPPIT configuration: N-N; pair source set: Lit-BM-16
# 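Further: HEK293T cells with Epo stimulation, STAT-responsive firefly luciferase reporter, fold induction versus unstimulated cells divided by the larger fold induction of two negative controls lacking either bait or prey.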
binder,measurement,setting,value
B1,MAPPIT interaction score,[1],-0.321
B2,MAPPIT interaction score,[2],0.00823
B3,MAPPIT interaction score,[3]; MAPPIT configuration: N-C,-2.54
same,MAPPIT interaction score,[3]; MAPPIT configuration: N-N,0.529
B4,MAPPIT interaction score,[4]; MAPPIT configuration: N-C,1.62
same,MAPPIT interaction score,[4]; MAPPIT configuration: N-N,0.00721
same,MAPPIT interaction score,[5],-0.071
B5,MAPPIT interaction score,[6],0.229
B6,MAPPIT interaction score,[7]; MAPPIT configuration: N-C,3.09
same,MAPPIT interaction score,[7]; MAPPIT configuration: N-N,1.57
B7,MAPPIT interaction score,[8],0.00241
B8,MAPPIT interaction score,[9],-0.0798
B9,MAPPIT interaction score,[10]; MAPPIT configuration: N-C,0.69
same,MAPPIT interaction score,[10]; MAPPIT configuration: N-N,-0.102
B10,MAPPIT interaction score,[11],0.606
same,MAPPIT interaction score,[12],0.744
same,MAPPIT interaction score,[13],0.755
B11,MAPPIT interaction score,[14],0.481
B12,MAPPIT interaction score,[15],0.638
same,MAPPIT interaction score,[16],5.81 (active)
B13,MAPPIT interaction score,[17],0.235
B14,MAPPIT interaction score,[18],1.59
same,MAPPIT interaction score,[19],0.0365
